Source: the supplement of paper PMC12067093, “Discovery and optimisation of a covalent ligand for TRIM25 and its application to targeted protein ubiquitination” (Chemical Science, 2025)
The full data set covers some 21,000 targets. This sample favours those with the largest changes.

Compound: CC1Cc2ccccc2N1C(=O)C1CCCN(C1)C(=O)CCl (mixture of isomers) [TRIM25 ligand 11 (diastereomer mixture)]
Assay: probe-labelled cysteine peptide fold change vs DMSO (competition) (log2 fold change); higher = less target engagement (more negative = stronger competition)
Settings: THP-1, incubation time: 4 h
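Note: competitive chemoproteomic profiling in live THP-1 cells with an iodoacetamide desthiobiotin (IA-DTB) probe, comparing probe-labelled peptide intensities in compound-treated cells against DMSO-treated controls.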

UniProt P52272, sequence (P52272 whole entry, looked up): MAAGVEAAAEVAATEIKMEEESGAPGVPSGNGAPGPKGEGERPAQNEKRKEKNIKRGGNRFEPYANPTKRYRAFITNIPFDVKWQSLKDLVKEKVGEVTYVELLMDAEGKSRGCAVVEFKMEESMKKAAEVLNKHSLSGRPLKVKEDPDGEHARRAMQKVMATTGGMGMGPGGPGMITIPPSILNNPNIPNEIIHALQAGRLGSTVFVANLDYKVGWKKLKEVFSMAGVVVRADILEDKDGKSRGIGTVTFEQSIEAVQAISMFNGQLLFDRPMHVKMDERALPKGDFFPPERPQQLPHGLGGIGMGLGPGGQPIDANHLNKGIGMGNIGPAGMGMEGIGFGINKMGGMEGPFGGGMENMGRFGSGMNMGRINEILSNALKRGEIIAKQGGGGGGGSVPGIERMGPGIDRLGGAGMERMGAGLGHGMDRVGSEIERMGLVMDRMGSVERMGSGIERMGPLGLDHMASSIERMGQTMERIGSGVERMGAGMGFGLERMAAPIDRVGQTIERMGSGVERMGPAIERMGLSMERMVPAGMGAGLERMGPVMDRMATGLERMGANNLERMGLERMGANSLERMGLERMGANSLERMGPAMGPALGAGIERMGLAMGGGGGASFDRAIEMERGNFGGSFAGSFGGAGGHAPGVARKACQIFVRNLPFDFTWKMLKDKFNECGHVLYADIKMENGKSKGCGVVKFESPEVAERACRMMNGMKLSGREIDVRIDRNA
UniProt P57678, sequence (P57678 whole entry, looked up): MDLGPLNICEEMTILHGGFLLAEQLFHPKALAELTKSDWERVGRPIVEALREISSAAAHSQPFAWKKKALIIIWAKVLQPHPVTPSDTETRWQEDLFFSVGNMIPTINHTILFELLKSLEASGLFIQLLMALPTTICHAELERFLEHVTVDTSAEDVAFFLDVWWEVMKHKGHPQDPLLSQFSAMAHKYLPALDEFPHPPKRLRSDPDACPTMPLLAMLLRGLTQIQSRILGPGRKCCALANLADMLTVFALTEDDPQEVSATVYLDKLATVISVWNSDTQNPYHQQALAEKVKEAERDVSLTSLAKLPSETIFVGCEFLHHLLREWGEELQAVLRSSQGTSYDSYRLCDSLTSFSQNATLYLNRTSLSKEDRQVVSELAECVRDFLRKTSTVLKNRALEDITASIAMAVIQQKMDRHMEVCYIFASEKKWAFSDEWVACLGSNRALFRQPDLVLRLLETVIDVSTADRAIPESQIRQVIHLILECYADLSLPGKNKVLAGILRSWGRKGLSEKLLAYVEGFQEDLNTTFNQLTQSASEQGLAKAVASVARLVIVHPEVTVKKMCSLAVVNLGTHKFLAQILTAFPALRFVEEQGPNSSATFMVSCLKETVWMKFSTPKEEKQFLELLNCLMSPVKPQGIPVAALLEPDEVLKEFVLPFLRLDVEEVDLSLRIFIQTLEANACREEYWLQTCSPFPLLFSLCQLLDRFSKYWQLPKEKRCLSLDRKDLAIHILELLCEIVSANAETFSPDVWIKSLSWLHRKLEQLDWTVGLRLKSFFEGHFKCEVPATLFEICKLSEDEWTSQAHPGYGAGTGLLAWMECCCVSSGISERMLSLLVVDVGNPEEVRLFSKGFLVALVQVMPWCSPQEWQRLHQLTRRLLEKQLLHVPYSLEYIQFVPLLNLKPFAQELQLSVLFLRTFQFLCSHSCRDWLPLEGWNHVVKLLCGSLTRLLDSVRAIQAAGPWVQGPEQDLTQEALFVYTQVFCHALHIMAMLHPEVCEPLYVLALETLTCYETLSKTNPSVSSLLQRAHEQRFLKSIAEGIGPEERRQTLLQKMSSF
UniProt Q92616, sequence (Q92616 whole entry, looked up): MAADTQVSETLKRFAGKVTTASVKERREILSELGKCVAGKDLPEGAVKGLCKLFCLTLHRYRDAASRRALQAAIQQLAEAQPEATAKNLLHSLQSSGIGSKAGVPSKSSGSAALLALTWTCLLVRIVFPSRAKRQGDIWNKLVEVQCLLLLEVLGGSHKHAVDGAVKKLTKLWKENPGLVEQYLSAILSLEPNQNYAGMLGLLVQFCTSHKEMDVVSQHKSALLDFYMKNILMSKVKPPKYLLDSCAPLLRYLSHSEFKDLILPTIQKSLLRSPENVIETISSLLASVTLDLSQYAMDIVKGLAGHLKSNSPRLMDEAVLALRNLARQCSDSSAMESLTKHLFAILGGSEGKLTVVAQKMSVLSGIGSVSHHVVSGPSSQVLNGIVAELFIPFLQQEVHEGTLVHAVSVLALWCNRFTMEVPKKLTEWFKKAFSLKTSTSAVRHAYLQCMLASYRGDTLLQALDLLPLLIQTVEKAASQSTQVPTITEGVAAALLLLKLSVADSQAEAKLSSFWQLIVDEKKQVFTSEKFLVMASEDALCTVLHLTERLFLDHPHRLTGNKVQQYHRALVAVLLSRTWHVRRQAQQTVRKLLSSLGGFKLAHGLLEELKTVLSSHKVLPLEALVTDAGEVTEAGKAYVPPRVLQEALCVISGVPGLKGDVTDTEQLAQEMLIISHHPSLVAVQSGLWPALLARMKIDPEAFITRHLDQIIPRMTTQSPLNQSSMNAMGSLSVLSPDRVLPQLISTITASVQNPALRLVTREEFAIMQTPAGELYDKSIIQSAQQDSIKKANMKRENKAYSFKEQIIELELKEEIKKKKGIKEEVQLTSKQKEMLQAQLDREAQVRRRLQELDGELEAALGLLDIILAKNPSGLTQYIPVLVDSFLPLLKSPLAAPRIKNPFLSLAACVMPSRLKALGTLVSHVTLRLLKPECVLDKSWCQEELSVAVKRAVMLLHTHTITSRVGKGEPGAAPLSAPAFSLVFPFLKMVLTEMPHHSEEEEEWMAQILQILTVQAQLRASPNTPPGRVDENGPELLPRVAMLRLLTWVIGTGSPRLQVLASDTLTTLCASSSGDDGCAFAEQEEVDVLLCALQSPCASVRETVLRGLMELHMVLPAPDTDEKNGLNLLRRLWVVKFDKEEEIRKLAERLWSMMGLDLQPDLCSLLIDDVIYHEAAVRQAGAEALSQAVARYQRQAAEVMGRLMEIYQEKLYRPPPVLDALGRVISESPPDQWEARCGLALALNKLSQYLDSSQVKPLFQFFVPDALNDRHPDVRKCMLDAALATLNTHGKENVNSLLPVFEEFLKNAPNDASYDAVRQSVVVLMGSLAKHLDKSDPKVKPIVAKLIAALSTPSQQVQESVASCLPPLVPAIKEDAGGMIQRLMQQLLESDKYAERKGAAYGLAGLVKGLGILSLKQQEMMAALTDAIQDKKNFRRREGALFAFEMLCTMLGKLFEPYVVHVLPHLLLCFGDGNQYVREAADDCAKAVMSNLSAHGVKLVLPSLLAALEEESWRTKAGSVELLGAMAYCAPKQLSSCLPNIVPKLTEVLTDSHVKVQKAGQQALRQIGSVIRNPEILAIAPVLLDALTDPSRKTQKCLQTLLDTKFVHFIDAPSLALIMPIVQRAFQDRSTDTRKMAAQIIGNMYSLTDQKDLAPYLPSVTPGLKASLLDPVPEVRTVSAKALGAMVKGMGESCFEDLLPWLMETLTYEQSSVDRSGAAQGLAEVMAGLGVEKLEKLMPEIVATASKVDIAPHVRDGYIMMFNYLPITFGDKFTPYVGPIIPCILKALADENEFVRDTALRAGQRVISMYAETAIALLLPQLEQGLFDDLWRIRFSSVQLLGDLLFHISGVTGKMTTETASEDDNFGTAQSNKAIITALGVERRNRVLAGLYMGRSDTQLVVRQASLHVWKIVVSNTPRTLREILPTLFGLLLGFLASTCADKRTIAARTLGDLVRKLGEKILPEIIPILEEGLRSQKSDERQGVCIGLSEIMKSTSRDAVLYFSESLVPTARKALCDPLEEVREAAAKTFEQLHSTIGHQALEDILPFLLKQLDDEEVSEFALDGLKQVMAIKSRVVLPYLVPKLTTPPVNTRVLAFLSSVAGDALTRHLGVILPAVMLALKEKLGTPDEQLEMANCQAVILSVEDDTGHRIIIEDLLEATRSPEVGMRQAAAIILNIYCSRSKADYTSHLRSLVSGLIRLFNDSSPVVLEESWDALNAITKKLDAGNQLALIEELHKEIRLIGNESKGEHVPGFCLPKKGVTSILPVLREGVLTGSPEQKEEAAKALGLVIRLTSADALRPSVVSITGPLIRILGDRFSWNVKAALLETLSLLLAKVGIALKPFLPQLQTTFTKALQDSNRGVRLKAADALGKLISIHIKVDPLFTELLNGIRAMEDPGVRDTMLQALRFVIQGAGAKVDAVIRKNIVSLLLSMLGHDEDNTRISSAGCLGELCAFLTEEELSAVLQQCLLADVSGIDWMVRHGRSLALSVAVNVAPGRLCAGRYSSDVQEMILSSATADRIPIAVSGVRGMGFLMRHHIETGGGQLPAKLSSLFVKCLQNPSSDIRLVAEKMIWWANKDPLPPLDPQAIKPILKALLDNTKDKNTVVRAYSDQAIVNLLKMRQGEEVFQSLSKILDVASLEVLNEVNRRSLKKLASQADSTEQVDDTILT
UniProt Q9NZL4, sequence (Q9NZL4 whole entry, looked up): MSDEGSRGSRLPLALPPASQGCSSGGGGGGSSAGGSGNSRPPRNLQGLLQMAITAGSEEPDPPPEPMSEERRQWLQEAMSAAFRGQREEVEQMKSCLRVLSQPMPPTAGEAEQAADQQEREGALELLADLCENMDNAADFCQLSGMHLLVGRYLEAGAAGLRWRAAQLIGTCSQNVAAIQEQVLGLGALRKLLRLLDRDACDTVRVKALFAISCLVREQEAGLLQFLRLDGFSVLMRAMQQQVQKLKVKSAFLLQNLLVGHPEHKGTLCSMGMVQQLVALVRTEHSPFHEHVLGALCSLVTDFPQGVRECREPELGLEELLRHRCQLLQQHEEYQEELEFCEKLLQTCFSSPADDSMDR
UniProt P48507, sequence (P48507 whole entry, looked up): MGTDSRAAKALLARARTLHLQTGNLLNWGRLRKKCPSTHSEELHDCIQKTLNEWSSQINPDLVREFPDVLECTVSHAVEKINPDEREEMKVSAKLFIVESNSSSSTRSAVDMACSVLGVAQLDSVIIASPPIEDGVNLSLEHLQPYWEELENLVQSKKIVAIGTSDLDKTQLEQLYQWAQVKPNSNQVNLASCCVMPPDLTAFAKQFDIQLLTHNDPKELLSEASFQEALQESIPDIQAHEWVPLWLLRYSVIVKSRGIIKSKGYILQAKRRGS

Target	probe-labelled cysteine peptide fold change (10 µM)	probe-labelled cysteine peptide fold change (50 µM)
HDGF_P51858_108_KSCVEEPEPEPEAAEGDGDKK (UniProt P51858)	-0.541	-0.677
GDI2_P50395_302_VICILSHPIK (UniProt P50395)	-0.0268	-0.00641
GTF2B_Q00403_37_AGDMICPECGLVVGDR (UniProt Q00403)	0.000693	0.073
GSDMD_P57764_268_CLHNFLTDGVPAEGAFTEDFQGLRAEVETISK (UniProt P57764)	0.377	0.487
GTF3C3_Q9Y5Q9_810_GPCQESFYNLGR (UniProt Q9Y5Q9)	0.136	0.284
H2AFY_O75367_276_FVIHCNSPVWGADKCEELLEK (UniProt O75367)	-0.321	-0.0894
GAPVD1_Q14C86_293_TLSCVDRLEVGEVR (UniProt Q14C86)	0.185	0.128
HADH_Q16836_211_ALGKHPVSCK (UniProt Q16836)	-0.647	-0.601
HARS_P12081_379_KVPCVGLSIGVER (UniProt P12081)	-0.0416	-0.0375
GMPS_P49915_456_VICAEEPYICK (UniProt P49915)	0.0291	0.0222
HADHA_P40939_349_ALMGLYHGQVLCKK (UniProt P40939)	-0.452	-0.365
GPT2_Q8TD30_281_CIEDVIHFAWEEK (UniProt Q8TD30)	0.213	0.0432
GART_P22102_93_SAGVQCFGPTAEAAQLESSK (UniProt P22102)	0.0151	-0.0827
GPATCH8_Q9UKJ3_795_HKGELPPSSCQR (UniProt Q9UKJ3)	-0.186	-0.0452
HMGCL_P35914_141_NINCSIEESFQR (UniProt P35914)	0.0699	0.161
GNAI2_P04899_287_ITHSPLTICFPEYTGANKYDEAASYIQSK (UniProt P04899)	-0.134	-0.103
HSPBP1_Q9NZL4_269_GTLCSMGMVQQLVALVR (UniProt Q9NZL4)	0.0217	0.156
GEMIN4_P57678_210_LRSDPDACPTMPLLAMLLR (UniProt P57678)	-0.252	-0.0506
HADHA_P40939_97+110_PGCFIAGADINMLAACK (UniProt P40939)	-0.0879	0.186
GALNT1_Q10472_482_TDDLCLDVSK (UniProt Q10472)	0.0604	0.00641

Target	probe-labelled cysteine peptide fold change (10 µM)	probe-labelled cysteine peptide fold change (50 µM)
HNRNPA3_P51991_64_WGTLTDCVVMRDPQTKR (UniProt P51991)	-0.717	-0.524
HSPA14_Q0VDF9_394_ENLLVEDSLMIECSAR (UniProt Q0VDF9)	-0.368	-0.17
GCN1_Q92616_2136_LGTPDEQLEMANCQAVILSVEDDTGHR (UniProt Q92616)	0.097	-0.0335
HSPA4_P34932_213_NVVFVDMGHSAYQVSVCAFNR (UniProt P34932)	0.1	0.0909
GATM_P50440_131_KAVAEIEEMCNILK (UniProt P50440)	-0.271	-0.2
HGD_Q93099_180_MLVQPNEICVIQR (UniProt Q93099)	0.479	0.382
HK2_P52789_133_GSGTQLFDHIAECLANFMDK (UniProt P52789)	0.165	-0.083
GAPDH_P04406_247_VPTANVSVVDLTCRLEK (UniProt P04406)	-0.778	-0.389
HAT1_O14929_168_ADMTCR (UniProt O14929)	0.0223	0.0285
GTPBP1_O00178_515_YQAMVHCGSIR (UniProt O00178)	-0.0472	0.0726
HPCAL1_P37235_185_LLQCDPSSASQF<|>HPCA_P84074_185_LLQCDPSSASQF (UniProt P84074+P37235)	0.00885	-0.0604
GART_P22102_941_GSNAHEQALETGVTVTGCTVHFVAEDVDAGQIILQEAVPVKR (UniProt P22102)	-0.0918	0.156
GSTCD_Q8NEC7_571_EHMILCR (UniProt Q8NEC7)	0.0436	0.126
HNRNPM_P52272_676_DKFNECGHVLYADIK (UniProt P52272)	-0.633	-0.474
GCLC_P48506_295_GYVSDIDCR (UniProt P48506)	0.0316	0.199
GNAQ_P50148_144_SLWNDPGIQECYDR (UniProt P50148)	-0.0686	-0.0854
GCLM_P48507_72_EFPDVLECTVSHAVEK (UniProt P48507)	0.0379	0.0286
HNRNPAB_Q99729_224_KFHTVSGSKCEIK (UniProt Q99729)	-0.654	-0.0882
HSPA2_P54652_191_GCAGGEK (UniProt P54652)	-0.0761	-0.123
